“And” between values parts separate entries of the source, which are not always exact repeats. Identical values can stand only once.

One assay is described as follows: growth inhibition of BT084 medulloblastoma cells, cell-based, ICGC_MB145, cisplatin and BGB IC40 combos (AID 1671461).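 Also: cells exposed to drugs for 96 hours; 0% = vehicle DMSO and 100% = high DMSO full killing control.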 Conditions: drug combinations, cisplatin combination, at 5 µM, stronger effect = higher value.
With `CC(=O)OCC(CCn1cnc2cnc(N)nc21)COC(C)=O`, the inhibition was -19.5%.

For the compound `S=c1nc[nH]c2nc[nH]c12`, the inhibition is -59.7% and -17.4% and -65.5%.

For the compound `COc1c(N2CCNC(C)C2)c(F)cc2c(=O)c(C(=O)O)cn(C3CC3)c12` (centres undefined), the inhibition is -1.24% and -0.514%.

On to `CC1COc2c(N3CCN(C)CC3)c(F)cc3c(=O)c(C(=O)O)cn1c23` (centres undefined), for which the inhibition is -9.85% and -7.87% and -3.96%.

With `O=C1c2c(O)ccc(O)c2C(=O)c2c(NCCNCCO)ccc(NCCNCCO)c21`, the inhibition was found to be 49.8%.

For the compound `CS(=O)(=O)OCCCCOS(C)(=O)=O`, the inhibition is 13.1% and -35.4%.

Turning to `O=C(O)CCCc1ccccc1`, the inhibition was -2.13%.

Still in this assay, the particulars now being: drug combinations, measured here: BGB IC40 combination 0.05 uM, at 0.05 µM, stronger effect = higher value.
Regarding `CC(=O)OCC(CCn1cnc2cnc(N)nc21)COC(C)=O`, the inhibition is -14.8%.

For the compound `S=c1nc[nH]c2nc[nH]c12`, the inhibition was -9.27% and 73.7% and -6.21%.

For the compound `COc1c(N2CCNC(C)C2)c(F)cc2c(=O)c(C(=O)O)cn(C3CC3)c12` (centres undefined), the inhibition is 19.1% and 4.51%.

Turning to `CC1COc2c(N3CCN(C)CC3)c(F)cc3c(=O)c(C(=O)O)cn1c23` (centres undefined), the inhibition is -9.27% and 10.9% and 19.9%.

`O=C1c2c(O)ccc(O)c2C(=O)c2c(NCCNCCO)ccc(NCCNCCO)c21`: the inhibition was -13%.

For the compound `CS(=O)(=O)OCCCCOS(C)(=O)=O`, the inhibition is -26.6% and 22.9%.

As to `O=C(O)CCCc1ccccc1`, the inhibition is -5.38%.

Broadly, the inhibition is the drop in the measured response relative to a control, in per cent.

The values above are taken from PubChem BioAssay.
